Source: PubChem BioAssay (National Center for Advancing Translational Sciences (NCATS))
TDP1 cell CPT = growth inhibition of DT40 Tdp1-/-;hTDP1 cells with camptothecin (screen for TDP1 inhibitors); actives 12% (n = 420,000); chicken DT40 Tdp1-/-;hTDP1 cells + 20 nM CPT, ATP luminescence, 48 h; AID 686979; Potency, µM (titrated, usually from 46.2 µM), hits mostly inhibitors; also: nearly all actives have a fitted effect of over 55% in size
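Chicken DT40 Tdp1-/- cells stably complemented with human TDP1 were seeded at 400 cells/well in medium containing 20 nM camptothecin, exposed to pin-transferred compounds, and grown at 37 °C for at least 48 hr. Viability was read as ATP luminescence.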
IL-1B inflam inh = inhibitors of inflammasome signaling (IL-1 beta secretion) | THP-1 LPS/ATP IL-1B secretion, AlphaLISA, 16 h; stronger effect = lower value | AID 743279 | actives 4.7% (n = 360,000) | activity change, % at 57.5 µM; in the data active = activity change below about -50%; inconclusive = mostly about -30% to -49%
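Secreted IL-1B measured by AlphaLISA bead assay after 16 h compound exposure of THP-1 cells; compounds (final up to 57.5 uM) added 1 h before LPS (250 ng/mL) and ATP (1.25 mM) stimulation; lower signal means less secretion.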
ClpP mod = qHTS Assay for Activators of ClpP; ATP-dependent Clp protease proteolytic subunit (Bacillus subtilis (strain 168)), P80244; purified B. subtilis ClpP, FRET peptide cleavage, 20 min; Potency, µM (series often up to 57.5 µM); actives 1.9% (n = 340,000); active = well fitted falling curve with a large enough effect; inconclusive = small, poorly fitted or top-dose-only effect; inactive = no such curve, though single readings can be large or run the other way; also: the source files actives as falling curves though it sought activators and does not explain the sign; nearly all actives have a fitted effect of over 65% in size
Target sequence (P80244 whole entry, looked up): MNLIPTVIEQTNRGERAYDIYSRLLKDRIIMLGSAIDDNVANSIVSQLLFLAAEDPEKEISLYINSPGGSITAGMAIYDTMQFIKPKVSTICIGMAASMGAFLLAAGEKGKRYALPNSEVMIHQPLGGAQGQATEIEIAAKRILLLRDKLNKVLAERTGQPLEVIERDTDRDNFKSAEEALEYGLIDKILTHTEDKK
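ClpP 10 microg/mL final, pH 8 Tris/KCl buffer with BSA, glycerol, Tween-20; compound pinned in; FRET-FV substrate; RT 20 min; Ex320/Em430; ΔFRET vs ADEP 5.8 microM, DMSO, no enzyme.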
D3 antag = blocks the human D3 dopamine receptor. D3R cells, DiscoveRx beta-arrestin luminescence, antagonist mode; stronger effect = lower value. actives 2.5% (n = 360,000). AID 652054. max response, negative = inhibition, %; in the data active = max response below about -50%; inconclusive = no clear call, values can overlap the other calls
Target sequence (P35462 whole entry, looked up): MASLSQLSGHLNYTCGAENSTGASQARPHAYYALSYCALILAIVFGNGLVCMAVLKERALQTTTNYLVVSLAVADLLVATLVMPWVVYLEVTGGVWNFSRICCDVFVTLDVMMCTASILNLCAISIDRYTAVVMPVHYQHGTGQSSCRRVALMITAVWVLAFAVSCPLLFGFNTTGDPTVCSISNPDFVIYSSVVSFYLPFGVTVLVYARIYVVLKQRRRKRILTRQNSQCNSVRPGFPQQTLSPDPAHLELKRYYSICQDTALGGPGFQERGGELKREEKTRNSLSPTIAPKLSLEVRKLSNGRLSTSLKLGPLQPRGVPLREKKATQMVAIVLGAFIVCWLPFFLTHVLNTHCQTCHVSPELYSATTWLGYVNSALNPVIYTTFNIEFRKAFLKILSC
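Cells plated overnight at 1500 cells/well, then exposed to library compounds with dopamine controls for 90 minutes at 37 degrees C. DiscoveRx reagent added for 30–60 minutes at room temperature; luminescence read, quantitative HTS format.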
D3 ag = D3 dopamine receptor (human) agonism | P35462 | D3R DiscoveRx beta-arrestin cells, luminescence, 90 min | max activation, % | actives 0.58% (n = 410,000) | AID 652048; in the data active = max activation above about 30%
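Cells at 1500/well, incubated overnight, then treated with pinned compounds (dopamine as control) for 90 min at 37 degrees C. DiscoveRx reagent added for 30 - 60 minutes at room temperature; luminescence read.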
DT40 TDP1 no CPT = qHTS for Inhibitors of human tyrosyl-DNA phosphodiesterase 1 (TDP1): qHTS in cells in absence of CPT; DT40 Tdp1-/- hTDP1 cells, no CPT, ATP luminescence, 48 h; Potency, µM (highest dose often 46.2 µM), usual class: inhibitors; actives 15% (n = 420,000); AID 686978, 2013; also: nearly all actives have a fitted effect of over 55% in size
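Readout: luminescence from CellTiter-Glo after 30 min in the dark at RT. Cells: DT40 Tdp1-/- with stable hTDP1, 400/well. Exposure: compounds alone, ≥48 hr, 37 °C.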
A number is an active result; i = inactive; ? = inconclusive; nt = no result shown; ! = not confirmed by another sample. Sampled rows, rich in hits. Any-hit rate of the full collection: about 21%. Unless noted, calls follow the shape of the dose curve; as a rule, active = well fitted inhibition curve with a large enough effect; inconclusive = small, poorly fitted or top-dose-only effect; inactive = flat fitted curve, though single readings scatter.

SMILES	TDP1 cell CPT	IL-1B inflam inh	ClpP mod	D3 antag	D3 ag	DT40 TDP1 no CPT
O=C(CC1N=C2c3ccccc3N=C(SCc3ccc(F)cc3)N2C1=O)NC1CCCCC1 (configuration not stated)	?	nt	i	nt	i	16µM
Cc1cc(C)c(S(=O)(=O)N2CCN(C(=O)c3cc4ccccc4oc3=O)CC2)c(C)c1	21µM	i	i	i	i	?
CCCC(=O)C1=C(O)C(C(=O)OC)C(C)(C)CC1=Nc1ccc(OC)cc1 (configuration not stated)	?	i	nt	i	i	21µM
COc1ccc(C(=O)NCC(c2ccco2)N2CCc3ccccc32)c(OC)c1 (configuration not stated)	?	i	i	i	i	7.31µM
O=C(CN1CCCCCC1)Nc1ccc(Br)cc1	i	i	i	-114	i	i
CS(=O)c1ccccc1-c1nc(-c2cc(C(F)(F)F)cc(C(F)(F)F)c2)no1 (configuration not stated)	10µM	i	i	i	i	13µM
Fc1ccccc1-c1nc(-c2ccncc2)no1	?	i	i	i	i	i
CCOC(=O)c1c(C)[nH]c(C)c1C(=O)COC(=O)/C=C/c1ccc(OC(F)F)cc1	?	-54.2	i	i	i	?
CCCSc1nnc2c(n1)OC(c1ccc(Br)s1)Nc1ccccc1-2 (configuration not stated)	i	nt	i	nt	i	i
COc1ccc(OC)c2c1cc(C(=O)N[C@H](C(=O)N1CCC[C@H]1C(=O)O)C(C)C)n2C	i	i	i	i	i	i
Cc1ccc(-c2nc3ccccc3n2C(C(=O)NC(C)(C)C)C2CC2)cc1 (configuration not stated)	21µM	i	i	i	i	?
COC(=O)c1ccc(N2CCN(c3ccccc3)CC2)c(NC(=O)C2CC2)c1	20.6µM	i	i	i	i	16.4µM
Cn1c2ccccc2c2ncn(CCCN3CCOCC3)c(=O)c21	i	i	25µM	?	i	i
CCOc1ccccc1C(=O)Nc1ccc2nc3c(c(Nc4ccc(OC)c(OC)c4)c2c1)CCCC3	4.1µM	nt	i	nt	i	5.2µM
O=C(CSc1nc2c([nH]c3ccccc32)c(=O)n1-c1ccc(F)cc1)N1CCCCCC1	?	nt	i	nt	33	?
CCn1cc(C(=O)N[C@H](C)c2ccccc2)c(=O)c2cc(F)c(N3CCN(C)CC3)cc21	?	-74	i	i	i	?
CS(=O)(=O)NCCc1csc2nc(-c3ccccc3)nn12	i	nt	i	nt	i	i
CCOc1cc(S(=O)(=O)N(CC)CC)ccc1Cl	i	i	nt	i	i	i
COc1ccc(CC(=O)Oc2ccc(C)cc2Br)cc1S(=O)(=O)N1CCOCC1	i	i	i	i	i	i
CCn1nnc(-c2ccccc2NS(=O)(=O)c2ccc(S(=O)(=O)N3CCCCCC3)cc2)n1	i	i	i	i	i	i
Cc1c(-n2cc(C(=O)O)c(=O)c3cc(F)c(N4CCCC4)c(F)c32)c(=O)n(-c2ccccc2)n1C	16µM	i	i	i	i	23µM
CCC1Oc2ccc(C)cc2N(CC(=O)NCCc2ccccc2)C1=O (configuration not stated)	i	nt	i	nt	i	i
O=c1c(-c2c(O)cc(O)c3c2O[C@H](c2ccc(O)cc2)CC3)c(-c2ccc(O)cc2)oc2cc(O)cc(O)c12	?	i	i	i	i	5.2µM
COc1ccc(C(=O)C2CCCN(Cc3cccn3-c3nccs3)C2)cc1F (configuration not stated)	23µM	-84	i	i	i	21µM
COCCCNC(=O)C[C@H]1C[C@H](C(=O)N2CCOCC2)[C@@]2(C)c3[nH]c4ccc(Cl)cc4c3CCN2C1=O	?	i	i	i	i	i
SMILES	TDP1 cell CPT	IL-1B inflam inh	ClpP mod	D3 antag	D3 ag	DT40 TDP1 no CPT
Cc1ccc(/C=N\NC(=O)c2csnn2)cc1	i	i	i	-53	i	i
CCN(C(=O)COC(=O)c1ccc(Cl)c(S(=O)(=O)N2CCCCC2)c1)C1CCS(=O)(=O)C1 (configuration not stated)	i	i	i	i	i	i
CCc1ccc(C(=O)c2c(N)c(-c3nc(-c4ccc5c(c4)OCO5)cs3)c3ccccn23)cc1	i	nt	i	nt	i	i
CCN(C(=O)COC(=O)CNC(=O)c1ccc(Cl)cc1Cl)c1c(N)n(Cc2ccccc2)c(=O)[nH]c1=O	i	i	i	i	i	i
CC(C)NC(=O)N1Cc2cc(C(=O)NC3CCC3)nc(-c3cccc(-c4cncnc4)c3)c2[C@H]1CCO	i	i	i	?	i	i
CCOc1cc(C=NN2CCCCCC2)ccc1O	i	i	i	i	i	?
CC1(C)CC(=O)C(C2C3=C(CC(C)(C)CC3=O)Oc3ccc4ccccc4c32)C(=O)C1 (configuration not stated)	i	-71.6	nt	i	i	?
Cc1ccc(-c2c[nH]c(=S)n2-c2ccccc2)cc1	?	i	i	i	i	i
CC1CCCCN1C(=O)C1CCN(c2nc(-c3ccccc3)nc3c2CCC3)CC1 (configuration not stated)	21µM	i	i	i	i	15µM
Cc1cc(=O)n2c(nc3ccccc32)[nH]1	i	i	14µM	i	i	i
CC(=O)N(/N=C/c1ccc(C)cc1)c1nc(CCl)cs1	15µM	i	nt	i	i	?
Cc1ccc2oc(=O)c3cnn(CC(=O)N(C)c4ccc(F)cc4)c3c2c1	i	nt	i	nt	i	i
CN(C(=O)c1cccc(Nc2ccc(-c3ccc4c(c3)OCCO4)nn2)c1)C1CCCCC1	23.1µM	i	i	i	i	23.1µM
CC(C(=O)NCc1cccs1)N1CCN(S(=O)(=O)c2ccc3c(c2)OCCCO3)CC1 (configuration not stated)	?	i	i	i	i	?
Cc1sc2ncnc(N/N=C/c3ccccc3O)c2c1C	3.7µM	i	i	i	i	3.3µM
COc1ccc(CNC(=O)[C@H](C)[C@@H]2C[C@@]2(C)[C@@H](NC(=O)OCc2ccccc2)c2ccccc2)cc1OC	15µM	i	i	i	i	12µM
CC1Cc2ccccc2N1S(=O)(=O)c1cnc(Cl)c(Br)c1 (configuration not stated)	?	-70	i	?	i	?
COc1ccc(CNC(=O)C(c2cccs2)N(Cc2ccco2)C(=O)Cc2cccs2)cc1 (configuration not stated)	?	?	i	i	i	23.1µM
Cc1ccccc1-c1noc(-c2cccnc2N(C)Cc2ccc(Cl)cc2)n1	?	nt	?	nt	i	?
Cc1ccc(NC(=O)Nc2ccc3c(c2)nc(C)n3C)cc1	i	i	nt	i	i	i
COC(=O)c1c(C)oc2ccc(N(C(=O)c3ccncc3)S(=O)(=O)c3ccccc3)cc12	?	i	i	i	i	23µM
O=[N+]([O-])c1ncccc1Oc1nc(-c2cccnc2)nc2ccccc12	i	i	nt	i	i	?
CC1(C(=O)NS(=O)(=O)c2cccc(OC(F)F)c2)CCN1C(=O)Cc1ccccc1 (configuration not stated)	i	i	i	i	i	i
Cc1ccc(C(=O)/C=C/c2c[nH]c3ccccc23)cc1	i	i	i	i	i	i
